Common to all, as to parameters: scale not given: direction of the effect not stated beside the values
For assay [1], the target named is Protein translocase subunit SecA (Escherichia coli (strain K12)) (UniProt P10408). Nature of the assay: Assay to Identify E. coli SecA ATPase Inhibitors. Type of assay: functional. To be noted: 30 µM.
In assay [2] the target is T1, Ubiquitin-activating enzyme e1, putative (Leishmania donovani (strain BPK282A1)) (UniProt E9BSI1).
T1 sequence (whole entry): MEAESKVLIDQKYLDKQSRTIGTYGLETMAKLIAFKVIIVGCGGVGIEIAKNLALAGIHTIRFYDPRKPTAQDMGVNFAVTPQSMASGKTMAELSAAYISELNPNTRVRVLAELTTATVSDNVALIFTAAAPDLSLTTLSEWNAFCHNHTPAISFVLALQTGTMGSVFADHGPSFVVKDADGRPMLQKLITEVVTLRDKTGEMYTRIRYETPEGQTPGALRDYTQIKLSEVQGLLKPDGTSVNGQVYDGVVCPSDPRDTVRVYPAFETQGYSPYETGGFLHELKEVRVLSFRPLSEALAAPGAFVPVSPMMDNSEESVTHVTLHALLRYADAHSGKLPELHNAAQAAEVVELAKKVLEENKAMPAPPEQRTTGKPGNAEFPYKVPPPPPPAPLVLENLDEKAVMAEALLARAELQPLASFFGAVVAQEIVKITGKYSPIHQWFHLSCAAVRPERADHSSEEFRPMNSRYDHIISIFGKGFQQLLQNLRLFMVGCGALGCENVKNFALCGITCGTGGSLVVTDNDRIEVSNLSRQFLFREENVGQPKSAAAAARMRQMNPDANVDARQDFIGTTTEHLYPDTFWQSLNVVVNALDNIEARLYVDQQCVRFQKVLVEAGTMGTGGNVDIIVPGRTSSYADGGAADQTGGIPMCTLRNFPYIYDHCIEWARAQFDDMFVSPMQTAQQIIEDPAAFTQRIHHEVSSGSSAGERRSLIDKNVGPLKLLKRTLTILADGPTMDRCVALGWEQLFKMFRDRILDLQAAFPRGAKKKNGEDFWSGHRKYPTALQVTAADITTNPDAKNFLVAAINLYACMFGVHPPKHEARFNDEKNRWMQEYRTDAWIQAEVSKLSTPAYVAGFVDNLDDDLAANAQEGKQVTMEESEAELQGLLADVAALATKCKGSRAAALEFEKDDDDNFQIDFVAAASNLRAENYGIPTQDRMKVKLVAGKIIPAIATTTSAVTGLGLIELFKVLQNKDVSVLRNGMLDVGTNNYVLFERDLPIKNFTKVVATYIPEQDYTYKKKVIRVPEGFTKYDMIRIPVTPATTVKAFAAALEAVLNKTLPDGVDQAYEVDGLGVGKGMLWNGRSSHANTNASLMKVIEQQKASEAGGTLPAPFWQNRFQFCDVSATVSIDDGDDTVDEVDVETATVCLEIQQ
Kind of assay: Leishmania donovani Ubiquitin Activating Enzyme (LdE1). It counts as functional. To be noted: 30 µM.

The target in assay [3] is AMP-activated protein kinase, AMPK (Homo sapiens) (UniProt P54646+O43741+P54619+Q9UGJ0+Q9Y478+Q13131+Q9UGI9). Nature of the assay: AMP-dependent Kinase enzyme assay. An in vitro enzyme assay that detects ADP turnover that is directly proportional to AMPK activity. This uses naive AMPK that is activated during the assay with MK-8722. Type of assay: functional. The conditions noted are these: 30 µM.

Assay [4] deals with Sialic acid-binding Ig-like lectin 9 (Homo sapiens) (UniProt Q9Y336). Nature of the assay: Hs-Siglec9 ALPHAscreen SOP 20170721. The conditions noted are these: 10 µM.
Another assay concerns Trypanosoma cruzi. Kind of assay: Trypanosoma cruzi phosphomannomutase and mannose-1-phosphate guanylyltransferase assay. The conditions noted are these: 10 µM. It counts as functional.
Assay [5] addresses T2, Arginase-2, mitochondrial (Homo sapiens) (UniProt P78540).
T2 sequence (whole entry): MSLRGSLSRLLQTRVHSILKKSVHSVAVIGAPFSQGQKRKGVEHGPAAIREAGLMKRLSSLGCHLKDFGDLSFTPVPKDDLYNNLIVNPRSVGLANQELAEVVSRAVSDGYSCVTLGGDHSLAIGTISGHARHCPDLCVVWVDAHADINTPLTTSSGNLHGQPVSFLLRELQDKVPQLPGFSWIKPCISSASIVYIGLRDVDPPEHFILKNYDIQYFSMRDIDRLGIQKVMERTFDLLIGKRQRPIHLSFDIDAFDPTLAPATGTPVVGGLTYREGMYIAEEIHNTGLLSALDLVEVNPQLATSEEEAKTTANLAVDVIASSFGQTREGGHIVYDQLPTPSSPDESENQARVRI
Nature of the assay: in vitro enzyme assay to detect the production of urea directly proportional to the activity of Arginase II. Note: in the data most compounds retested in dose-response had high values. It counts as functional. The conditions noted are these: 33.3 µM.

Assay [6] addresses T3, Proteasome subunit beta (Trypanosoma cruzi) (UniProt O96673).
T3 sequence (whole entry): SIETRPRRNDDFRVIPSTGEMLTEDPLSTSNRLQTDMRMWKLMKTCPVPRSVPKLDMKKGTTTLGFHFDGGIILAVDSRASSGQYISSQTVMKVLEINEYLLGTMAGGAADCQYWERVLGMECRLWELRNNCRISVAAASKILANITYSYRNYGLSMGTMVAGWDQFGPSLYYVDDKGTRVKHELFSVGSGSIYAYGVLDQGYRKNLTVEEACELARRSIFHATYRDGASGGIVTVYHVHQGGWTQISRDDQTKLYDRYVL
Nature of the assay: Trypanosoma cruzi proteasome chymotrypsin-like activity (TcProtChymo) assay. Note: in the data most compounds retested in dose-response had high values. It counts as functional. The conditions noted are these: 9.37 µM.

For another assay, the species on record is Homo sapiens. Kind of assay: To identify inhibition of the IFN signalling (Jak-Stat) pathway via expression of an eGFP reporter gene under the control of an IFN-stimulated response element (ISRE) containing MxA promoter. It counts as functional. The conditions noted are these: 30 µM.
Assay [7] deals with T4, Tyrosyl-tRNA synthetase, putative (Trypanosoma cruzi (strain CL Brener)) (UniProt Q4DSP6).
T4 sequence (whole entry): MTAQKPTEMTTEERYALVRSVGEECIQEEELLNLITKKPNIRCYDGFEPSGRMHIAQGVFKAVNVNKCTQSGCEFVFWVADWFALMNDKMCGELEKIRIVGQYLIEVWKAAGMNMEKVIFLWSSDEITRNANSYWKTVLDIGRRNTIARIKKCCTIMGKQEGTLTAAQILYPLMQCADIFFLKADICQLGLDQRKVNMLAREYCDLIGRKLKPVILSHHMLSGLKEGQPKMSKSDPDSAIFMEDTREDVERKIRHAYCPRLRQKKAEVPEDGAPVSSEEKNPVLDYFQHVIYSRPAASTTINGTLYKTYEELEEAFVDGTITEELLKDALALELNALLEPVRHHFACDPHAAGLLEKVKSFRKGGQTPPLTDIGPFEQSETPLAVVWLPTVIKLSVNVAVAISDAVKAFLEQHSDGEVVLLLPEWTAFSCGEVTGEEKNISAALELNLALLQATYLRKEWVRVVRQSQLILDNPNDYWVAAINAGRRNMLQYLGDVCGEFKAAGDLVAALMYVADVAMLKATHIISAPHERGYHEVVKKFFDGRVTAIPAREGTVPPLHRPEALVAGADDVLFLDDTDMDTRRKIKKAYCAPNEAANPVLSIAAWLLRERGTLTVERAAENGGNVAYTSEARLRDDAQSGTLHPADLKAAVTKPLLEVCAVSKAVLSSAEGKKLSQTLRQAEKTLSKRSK
Kind of assay: Trypanosoma cruzi tyrosyl tRNA synthetase (TcYRS) _High Tyrosine SOP. Note: in the data most compounds retested in dose-response had high values. To be noted: 30 µM. Type of assay: functional.

For assay [8], the target named is T4, Tyrosyl-tRNA synthetase, putative (Trypanosoma cruzi (strain CL Brener)). Kind of assay: Trypanosoma cruzi tyrosyl tRNA synthetase (TcYRS) SOP. It counts as functional. To be noted: 30 µM.
The target of assay [9] is Chromo domain-containing protein 1 (Saccharomyces cerevisiae (strain ATCC 204508 / S288c) (Baker's yeast)) (UniProt P32657). Nature of the assay: ScCHD-1 Enzyme Inhibition Assay. Note: in the data most compounds retested in dose-response had high values. It counts as functional. To be noted: 30 µM.

For some of these results: Potency and affinity values are given separately.

Protein translocase subunit SecA (Escherichia coli (strain K12)), sequence (P10408 whole entry): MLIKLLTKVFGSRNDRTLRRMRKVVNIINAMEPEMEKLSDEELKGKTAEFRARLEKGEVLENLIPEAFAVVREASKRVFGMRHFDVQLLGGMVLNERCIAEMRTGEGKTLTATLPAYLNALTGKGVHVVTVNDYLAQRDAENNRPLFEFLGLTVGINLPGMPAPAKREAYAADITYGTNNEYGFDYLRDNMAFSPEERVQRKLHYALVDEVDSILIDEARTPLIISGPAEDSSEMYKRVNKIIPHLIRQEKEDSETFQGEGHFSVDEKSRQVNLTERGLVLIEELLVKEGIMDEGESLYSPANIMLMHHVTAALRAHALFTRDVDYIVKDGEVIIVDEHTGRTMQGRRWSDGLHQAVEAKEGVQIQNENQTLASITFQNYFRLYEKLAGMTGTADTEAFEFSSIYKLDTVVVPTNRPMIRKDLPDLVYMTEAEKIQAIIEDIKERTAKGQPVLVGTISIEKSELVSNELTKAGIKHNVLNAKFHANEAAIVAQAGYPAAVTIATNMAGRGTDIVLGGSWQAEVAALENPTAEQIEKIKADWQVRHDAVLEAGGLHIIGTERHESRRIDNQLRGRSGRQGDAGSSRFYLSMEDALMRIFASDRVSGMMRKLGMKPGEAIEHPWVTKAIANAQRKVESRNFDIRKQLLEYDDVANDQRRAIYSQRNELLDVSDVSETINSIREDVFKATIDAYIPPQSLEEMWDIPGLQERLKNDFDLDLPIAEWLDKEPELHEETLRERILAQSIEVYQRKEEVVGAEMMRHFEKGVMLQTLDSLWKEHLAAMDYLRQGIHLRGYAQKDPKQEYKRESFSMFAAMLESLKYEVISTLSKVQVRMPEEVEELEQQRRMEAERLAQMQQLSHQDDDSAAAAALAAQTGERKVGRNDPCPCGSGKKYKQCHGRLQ
Chromo domain-containing protein 1 (Saccharomyces cerevisiae (strain ATCC 204508 / S288c) (Baker's yeast)), sequence (P32657 whole entry, the tested form may be a part): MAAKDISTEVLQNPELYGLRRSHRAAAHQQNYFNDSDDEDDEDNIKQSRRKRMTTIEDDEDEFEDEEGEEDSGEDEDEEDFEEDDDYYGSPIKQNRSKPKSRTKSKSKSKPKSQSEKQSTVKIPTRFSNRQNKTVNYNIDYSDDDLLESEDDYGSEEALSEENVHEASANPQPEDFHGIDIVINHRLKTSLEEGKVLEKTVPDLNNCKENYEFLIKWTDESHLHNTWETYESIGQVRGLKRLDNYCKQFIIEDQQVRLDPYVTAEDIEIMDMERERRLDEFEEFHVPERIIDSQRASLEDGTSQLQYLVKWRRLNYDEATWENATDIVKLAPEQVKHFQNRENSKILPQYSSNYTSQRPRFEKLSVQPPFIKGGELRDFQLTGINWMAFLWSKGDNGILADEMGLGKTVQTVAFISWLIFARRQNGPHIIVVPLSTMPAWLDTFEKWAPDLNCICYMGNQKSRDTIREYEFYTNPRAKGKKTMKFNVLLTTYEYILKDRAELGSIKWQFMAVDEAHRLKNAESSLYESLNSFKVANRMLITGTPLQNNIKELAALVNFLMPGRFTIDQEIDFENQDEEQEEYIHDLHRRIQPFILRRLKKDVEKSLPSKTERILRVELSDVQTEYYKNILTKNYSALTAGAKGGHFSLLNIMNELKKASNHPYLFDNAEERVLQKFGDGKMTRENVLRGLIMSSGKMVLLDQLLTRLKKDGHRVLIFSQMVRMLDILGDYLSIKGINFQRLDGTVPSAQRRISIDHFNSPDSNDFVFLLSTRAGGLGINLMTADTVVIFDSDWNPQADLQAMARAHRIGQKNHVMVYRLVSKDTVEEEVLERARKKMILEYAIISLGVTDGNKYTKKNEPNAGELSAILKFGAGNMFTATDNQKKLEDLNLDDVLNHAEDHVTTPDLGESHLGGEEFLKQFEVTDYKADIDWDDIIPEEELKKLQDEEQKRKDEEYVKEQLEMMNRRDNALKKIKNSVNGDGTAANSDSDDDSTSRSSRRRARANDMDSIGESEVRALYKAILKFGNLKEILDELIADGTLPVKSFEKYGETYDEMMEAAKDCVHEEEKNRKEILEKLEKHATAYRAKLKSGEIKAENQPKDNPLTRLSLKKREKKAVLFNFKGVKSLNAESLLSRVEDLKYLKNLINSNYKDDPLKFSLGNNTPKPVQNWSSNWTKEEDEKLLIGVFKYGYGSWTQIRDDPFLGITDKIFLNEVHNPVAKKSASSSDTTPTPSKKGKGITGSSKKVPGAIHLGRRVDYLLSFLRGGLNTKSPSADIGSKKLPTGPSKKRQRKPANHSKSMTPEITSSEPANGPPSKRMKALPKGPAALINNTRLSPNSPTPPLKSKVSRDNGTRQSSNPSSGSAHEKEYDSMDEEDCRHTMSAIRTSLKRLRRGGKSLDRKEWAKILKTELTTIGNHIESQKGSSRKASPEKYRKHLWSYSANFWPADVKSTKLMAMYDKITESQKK
Sialic acid-binding Ig-like lectin 9 (Homo sapiens), sequence (Q9Y336 whole entry): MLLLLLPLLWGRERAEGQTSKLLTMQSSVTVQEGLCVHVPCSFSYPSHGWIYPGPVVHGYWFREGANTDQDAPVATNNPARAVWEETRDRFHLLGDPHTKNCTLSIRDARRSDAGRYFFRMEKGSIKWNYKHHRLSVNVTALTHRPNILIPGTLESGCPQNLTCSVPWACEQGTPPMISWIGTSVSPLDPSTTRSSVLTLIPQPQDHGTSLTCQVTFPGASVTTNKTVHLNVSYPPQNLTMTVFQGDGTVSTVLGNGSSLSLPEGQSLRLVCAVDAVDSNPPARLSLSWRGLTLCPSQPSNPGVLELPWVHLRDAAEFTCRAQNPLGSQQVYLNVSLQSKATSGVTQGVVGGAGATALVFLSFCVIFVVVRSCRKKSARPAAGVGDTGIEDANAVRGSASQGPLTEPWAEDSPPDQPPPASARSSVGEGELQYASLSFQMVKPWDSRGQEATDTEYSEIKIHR

As for `CN1CCCN(C(=O)NCc2csc(Br)c2)CC1`, the Percent Effect was -5.63% in assay [1]; 10.8% in assay [2]; -0.581% in [3]; 13.3% in [4]; 0.0929% with Trypanosoma cruzi; 3.88% in [5]. Further, the Percent Effect in assay [6] is 3.05%; in the assay filed under Homo sapiens, 15.4%; in assay [7], 6.93%; in assay [8], 18.3%; in assay [9], -0.533%.
As to `CC(Cn1cccn1)NC(=O)NCCc1ccc(Cl)s1` (stereo unspecified), the Percent Effect is -0.239% in assay [1]; 22.8% in assay [2]; 0.135% in assay [3]; -8.1% in [4]; -0.283% in the assay on Trypanosoma cruzi; 1.52% in [5]. Moreover, the Percent Effect in assay [6] was 9.75%; in the assay filed under Homo sapiens, 5.52%; in assay [7], 3.45%; in assay [8] it was 16.5%; in [9] it was -2.95%.
For `O=C1N(Cc2ccccc2F)CCCC12CCN(C1CCSCC1)C2` (stereo unspecified), the Percent Effect in assay [1] is -1.79%; in [2], -8%; in [3], -0.682%; in assay [4], 0.979%; in the assay on Trypanosoma cruzi, -1.46%; in assay [5], 3.65%. For the same compound, the Percent Effect is 8.37% in assay [6]; -10.4% in the assay listed under Homo sapiens; 8.2% in [7]; 8.64% in [8]; 0.67% in assay [9].
As to `N#Cc1cccc(CN2CC[C@@H]3[C@@H]2CC(=O)N3Cc2cccnc2)c1`, the Percent Effect is -2.43% in assay [1]; 16% in assay [2]; 12.4% in [3]; 1.95% in assay [4]; -4.72% with Trypanosoma cruzi; -1.17% in [5]. Further, the Percent Effect in [6] was 13.7%; in the assay filed under Homo sapiens, -10.2%; in [7], 3.19%; in [8] it was 11.5%; in assay [9] it was -1.86%.
For `c1ncn(CC2CN(CC3CCCC3)CCO2)n1` (stereo unspecified), the Percent Effect in assay [1] was -3.42%; in assay [2], 11.4%; in assay [3], -1.94%; in assay [4], -0.971%; in the assay with Trypanosoma cruzi, -1.54%; in assay [5], 6.24%. The Percent Effect in assay [6] is 11.8%; in the assay listed under Homo sapiens, 10.9%; in assay [7], 0%; in assay [8], 7.59%; in assay [9], -14%.
In the case of `Cc1nc(C)n(C2CCCN(C(=O)c3csc(C(C)C)n3)C2)n1` (stereo unspecified), the Percent Effect in assay [1] was -5.33%; in [2], 29.7%; in assay [3], -10.5%; in assay [4], 12.2%; in the assay on Trypanosoma cruzi it was 8.4%; in assay [5], -10.4%. The Percent Effect in [6] was 8.83%; in the assay filed under Homo sapiens, 14.5%; in assay [7], 8.37%; in [8], 28.4%; in assay [9], -17.4%.
With `c1csc(-c2nc(CN3CCOC(Cn4cncn4)C3)cs2)c1` (stereo unspecified), the Percent Effect in [1] was -4.12%; in assay [2] it was 7.89%; in assay [3], -2.14%; in assay [4] it was 1.07%; in the assay on Trypanosoma cruzi it was -3.83%; in [5] it was 0%. Besides, the Percent Effect was 15.5% in assay [6]; -10.6% in the assay listed under Homo sapiens; 4.43% in assay [7]; 6.17% in assay [8]; -6.35% in assay [9].
`COc1ccc(-n2cnnc2SCC(C)(C)O)cn1`: the Percent Effect in assay [1] was -0.589%; in [2], 2.67%; in assay [3], -3.7%; in assay [4] it was 25.4%; with Trypanosoma cruzi, 3.02%; in [5] it was 16.7%. Besides, the Percent Effect is -5.75% in assay [6]; 15.9% in the assay listed under Homo sapiens; 3.83% in assay [7]; 3.7% in [8]; -1.24% in [9].
Turning to `CCOCC1CN(S(=O)(=O)N(C)C)Cc2cnn(C)c21` (stereo unspecified), the Percent Effect was -2.24% in assay [1]; 5.48% in assay [2]; -0.778% in [3]; 4.27% in assay [4]; -5.16% in the assay on Trypanosoma cruzi; -8.38% in assay [5]. The Percent Effect in assay [6] was 4.71%; in the assay filed under Homo sapiens it was 11.6%; in [7], 7.29%; in assay [8], 1.24%; in [9] it was -2.91%.
With `Cc1nccc(-c2cccc(NCC(=O)N3CCNC3=O)c2)n1`, the Percent Effect was -3.58% in [1]; 21.1% in assay [2]; -11.7% in assay [3]; 0.813% in assay [4]; 6.82% in the assay on Trypanosoma cruzi; -1.44% in assay [5]. Besides, the Percent Effect in [6] is 11.2%; in the assay listed under Homo sapiens, 16.4%; in assay [7], 10.3%; in assay [8], 28.4%; in [9], -9.15%.
For the compound `CC(C)c1noc(C(C)N2CCN(CCN3CCCC3=O)CC2)n1` (stereo unspecified), the Percent Effect was -5.03% in assay [1]; 5.41% in assay [2]; -10% in assay [3]; 9.09% in [4]; -2.17% in the assay with Trypanosoma cruzi; 1.6% in assay [5]. Moreover, the Percent Effect was -1.62% in [6]; 9.64% in the assay listed under Homo sapiens; 1.48% in [7]; 1.24% in [8]; 0.594% in assay [9].
